Screens as filed in PubChem BioAssay.
A selection: hits, their analogues and other compounds. The true share with any hit is near 1.5%.
NRP1-CendR mod = modulators of CendR peptide binding to NRP-1, primary screen, biochemical, fluorescence polarization, uHTS; Neuropilin-1 (Homo sapiens), O14786; hit rate 0.85% among 360,000; inhibition, % at 25 µM; FAM-RPARPAR peptide binding to NRP-1;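 active = inhibition or corrected inhibition above about 18%, plus a signal ratio from 0.5 to 1.5, limit read from the data, passing the limit was not always enough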
FID counter = compounds displacing fluorescent DNA intercalator, primary screen, artefact control for HCV NS3 helicase inhibitor project, biochemical, FID fluorescence; DNA fluorescent intercalator displacement; inhibition, % at 7.9 µM; hit rate 0.17% among 290,000; in the data active = inhibition above about 37%;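 also: 0% = vehicle and 100% = reference compound; higher means more ethidium bromide displaced from hairpin DNA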
RAD54 branch = inhibitors of human RAD54 branch migration, primary screen, biochemical, fluorescence, single point | DNA repair and recombination protein RAD54-like (Homo sapiens), Q92698 | RAD54 Holliday junction branch migration, FAM/BHQ fluorescence | inhibition, % at 10.4 µM | hit rate 0.14% among 360,000 | AID 602329, 2012;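 active = mean normalized replicate activity at least 40 and at least half of replicates scoring 40 or more; inconclusive = only one of the two criteria met; inactive = mean below 40 and under half of replicates reaching 40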;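 also: 0% = median of neutral control wells and 100% = median of positive control wells; inhibitors cause a drop in the FAM fluorescence signal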
Target sequence (Q92698 whole entry, looked up): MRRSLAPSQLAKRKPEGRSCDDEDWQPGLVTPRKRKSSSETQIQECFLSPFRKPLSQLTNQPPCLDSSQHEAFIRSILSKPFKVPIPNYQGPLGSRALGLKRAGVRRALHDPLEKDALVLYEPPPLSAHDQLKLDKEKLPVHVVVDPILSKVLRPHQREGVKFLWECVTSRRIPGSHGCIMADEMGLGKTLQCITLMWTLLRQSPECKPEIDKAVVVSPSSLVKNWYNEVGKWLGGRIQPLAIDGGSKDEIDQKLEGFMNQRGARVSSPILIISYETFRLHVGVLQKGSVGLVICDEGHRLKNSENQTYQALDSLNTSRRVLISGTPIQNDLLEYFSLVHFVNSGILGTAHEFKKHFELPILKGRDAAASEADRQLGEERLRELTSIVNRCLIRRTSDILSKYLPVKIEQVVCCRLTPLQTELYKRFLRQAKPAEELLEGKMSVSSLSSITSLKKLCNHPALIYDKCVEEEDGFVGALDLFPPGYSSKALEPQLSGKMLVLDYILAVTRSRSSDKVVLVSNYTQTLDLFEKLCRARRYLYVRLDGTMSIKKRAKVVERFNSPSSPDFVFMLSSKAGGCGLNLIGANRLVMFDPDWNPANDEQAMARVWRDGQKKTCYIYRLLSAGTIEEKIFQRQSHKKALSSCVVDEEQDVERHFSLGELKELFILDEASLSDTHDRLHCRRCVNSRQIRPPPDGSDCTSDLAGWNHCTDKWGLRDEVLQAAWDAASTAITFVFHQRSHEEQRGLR
N-glyco inh = increase of ERlucT glycosylation luciferase signal, primary screen, N-linked glycosylation inhibitor project, D54 ERlucT cells, luminescence, set 2. D54 ERlucT glycosylation luciferase reporter, 24 h; percent of 100 nM tunicamycin response. reporter increase, % at 12.5 µM. hit rate 0.23% among 360,000. AID 588692, 2011;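 active = mean luciferase reporter signal, scaled so untreated is 0 and the glycosylation-blocking control 100, at or above a set limit in every replicate; inconclusive = mean reaches the limit but not every replicate does; inactive = mean below the limit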;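 also: luciferase carries N-glycosylation sites so blocking glycosylation raises the light; 0% = median of neutral control wells and 100% = median of 100 nM tunicamycin wells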
RAD52 inh = RAD52 DNA annealing inhibitors, primary screen, biochemical, FRET, single point, set 2 | inhibition, % at 18.7 µM | hit rate 0.46% among 360,000 | recombinant RAD52 DNA annealing, FRET fluorescence | DNA repair protein RAD52 homolog (Homo sapiens), P43351 | AID 651710, 2012;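 active = every replicate showing at least 50% inhibition; inconclusive = mean inhibition at least 50% but not in every replicate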
miR-122 sensor = miR-122 Renilla sensor signal increase in Huh7, primary screen, miR-122 inhibitor project, cell-based, single point, plate reader; activation (reporter increase), % at 12.5 µM; hit rate 0.3% among 340,000; AID 602342, 2012; Huh7 miR-122 Renilla luciferase sensor, 48 h; neutral wells = 0, positive control = 100;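 active = mean replicate activation score at least 90 and every replicate individually at or above 90; inconclusive = only one of the two criteria met; inactive = neither criterion met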;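 also: higher luciferase means less miR-122 activity so hits act as miR-122 inhibitors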
An asterisk follows results filed as active; ? = inconclusive; . = no result given; ! = a repeat was not active; [ ] = another dose, or the depositor's remark.

SMILES	NRP1-CendR mod	FID counter	RAD54 branch	N-glyco inh	RAD52 inh	miR-122 sensor
O=C(c1ccccc1F)N1C[C@@H]2[C@H](c3ccccc31)[C@@H](CO)N2C(=O)c1ccncc1	.	.	-4	.	-10	13[16.7 µM]
O=C(Nc1ccc(Br)c(Cl)c1)c1ccco1	-4	8	1	-3	.	144*
CCOC(=O)c1ccc(NC(=O)C2(c3ccccc3)CCOCC2)cc1	31*	-26	.	-1	.	2
Cc1cc(SCC(=O)c2ccccc2)nc(C)n1	26*	-2	0	-5	.	0
CCOC(=O)N1CCN(C(=O)C2CCN(c3nnc(-n4cccc4)s3)CC2)CC1	10	-42	-3	1	-10	3
CCCCn1nc2cc(C(=O)NCc3ccc(OC(F)(F)F)cc3)ccc2c1OC	27*	-14	0	-1	-9	-2
CCc1ccc(NC(=O)CN2CCc3ccccc3C2)cc1	-4	-6	-3	13	.	265*
COc1ccc(OC)c(Nc2nc3nonc3nc2N2CCCCC2)c1	49*	-4	-6	2	.	10
COCCNC(=O)[C@@H]1[C@@H](CO)[C@@H]2Cn3c(ccc(-c4ccccc4F)c3=O)[C@@H]2N1C(=O)C1CCC1	.	.	.	.	-7	.
COc1ccc2c3c(n(C)c2c1)[C@@H](CO)N(Cc1ccc2c(c1)OCO2)CC31CCN(C(C)=O)CC1	.	.	.	.	-8	.
CCCN(C)C[C@H]1Oc2cc(-c3cccc(OC)c3)ccc2S(=O)(=O)N([C@@H](C)CO)C[C@H]1C	.	.	-8	.	18	7[16.7 µM]
Cc1cccc(S(=O)(=O)NC(=O)C2(C)CCN2C(=O)Cc2ccccc2)c1 (configuration not stated)	1	.	-23	-2	-4	2
CCc1ccc(NC(=O)CCn2nc(C)c(S(=O)(=O)N3CCCCC3)c2C)cc1	24*	-37	7	-3	4	11
C[C@H]1CN([C@@H](C)CO)C(=O)Cc2cc(NC(=O)C3CC3)ccc2O[C@H]1CN(C)C(=O)Nc1cccc2ccccc12	.	.	.	.	.	-7[16.7 µM]
COc1ccc(C(=O)Nc2ccc(S(=O)(=O)NCc3ccco3)cc2)cc1OC	-19	-1	-1	4	.	176*
Cc1noc(C)c1NC(=O)N(C)C[C@@H]1Oc2ncc(C#CC3CCCCC3)cc2C(=O)N([C@@H](C)CO)C[C@@H]1C	.	.	0	.	14	-14[16.7 µM]
COc1ccc(CCNC(=O)c2ccc(Cl)c(S(=O)(=O)N(C)c3ccccc3)c2)cc1	23*	-24	-17	-7	.	-4
O=C(CCN1C(=O)/C(=C/c2ccco2)SC1=S)Nc1ccc(C(=O)O)c(O)c1	-169	14	-87	0	-365	.
O=C(NCCC1=CCCCC1)C1CCC(CNc2nc(=S)[nH]c3ccccc23)CC1 (configuration not stated)	-12	8	4	58*	-6	0
CCCC#Cc1ccc2c(c1)O[C@@H](CN(C)Cc1cccnc1)[C@@H](C)CN([C@H](C)CO)S2(=O)=O	.	.	-5	.	5	1[16.7 µM]
c1ccc(CCN2CCN=C2Nc2ccccc2)cc1	2	-6	-6	-2	-3	3
COc1ccc(S(=O)(=O)NC2CC3CCC2C3)cc1Br (configuration not stated)	2	-13	4	-2	0	84
CCn1c(=O)cc(SCC(=O)N2CCCCC2)c2ccccc21	22*	-26	5	14	.	-3
OC[C@H]1[C@H](c2ccc(/C=C/c3ccccc3)cc2)[C@@H]2CN(Cc3cccnc3)CCCCN12	.	.	-16	.	36	5[16.7 µM]
CCN1CCN(C(=S)NC(=O)c2cccc(Br)c2)CC1	43*	.	0	1	-9	3
SMILES	NRP1-CendR mod	FID counter	RAD54 branch	N-glyco inh	RAD52 inh	miR-122 sensor
O=C(Cn1c(=S)[nH]c2ccccc21)c1ccccc1	33*	1	-11	1	.	15
Cc1ccccc1-c1ccc(C2[C@@H]3CN(S(=O)(=O)c4ccccc4C)C[C@H]2N3)cc1 (some centres not stated)	.	.	.	.	72*!	.
C[C@@H]1CCCCO[C@H](CN(C)C(=O)C2CCCCC2)[C@@H](C)CN([C@H](C)CO)C(=O)c2cc(NC(=O)CCCCCC(=O)Nc3ccccc3N)ccc2O1	.	.	4	.	3	-1[16.7 µM]
O=S(=O)(c1ccc(F)cc1)N1CCCCN2[C@H](C1)[C@H](c1ccc(-c3ccccc3F)cc1)[C@@H]2CO	.	.	4	.	13	5[16.7 µM]
CCN1CCN(Cc2ccc(NC(=O)c3cc(NC(=O)c4ccc5n[nH]nc5c4)cc(OC)c3)cc2C(F)(F)F)CC1	8	.	3	-2	-6	-8
CC[C@H](C)[C@@H](C(=O)NCCCCCCCCCCC(=O)N1CCNCC1)n1cc(CCCCN=C(N)N)nn1	-2	.	10	2	35	-12
Cc1cc(C)nc(/N=C(\N)Nc2ccc(OCCC(C)C)cc2)n1	1	11	9	48*	33	-8
Cc1ccc2c(c1)c1c(n2CC(O)Cn2nc(C)c(Br)c2C)CCCC1 (configuration not stated)	0	-20	4	-4	.	2
CN(C)C(=O)C[C@@H]1C[C@@H]2c3cc(NS(=O)(=O)c4ccc(F)cc4)ccc3O[C@@H]2[C@@H](CO)O1	.	.	4	.	.	2[16.7 µM]
O=C(NCCNC(=O)c1ccc(Br)o1)c1ccc(Br)o1	8	2	-2	0	.	9
Cc1[nH][nH]c(=O)c1C(c1c(C)[nH][nH]c1=O)c1cn(C)c2ccccc12	20*	4	.	10	-7	.
Oc1cccc2ccc[n+](CC(O)Cn3c4ccccc4c4ccccc43)c12 (configuration not stated)	3	39*	19	-8	.	7
COc1ccc(CN2[C@@H](CC(C)=O)c3ccc(/C=C/C(C)=O)cc3S2(=O)=O)cc1	-6	.	7	10	-273	4
CCCN1CCC(NCc2cn(C)nc2-c2ccc(Oc3ccccc3)cc2)CC1	0	39*	.	-8	7	-15
O=C(C[C@H]1CC[C@@H]2[C@H](COC[C@H](O)CN2S(=O)(=O)c2ccccc2)O1)NCc1ccc(-c2ccccc2)cc1	.	.	-6	.	56*	-9[16.7 µM]
CC(=O)Nc1ccc(NC(=O)C2CC(=O)N(c3ccc(Cl)cc3)C2)cc1 (configuration not stated)	28*	-17	-3	.	4	-3
COc1ccc(C(=O)/C=C2/C(=O)Nc3ccccc32)c(OC)c1	-16	-9	.	33*	-3	.
CC(C)NC(=O)N[C@H]1C=C[C@@H](CC(=O)NC2Cc3ccccc3C2)O[C@H]1CO	.	.	1	.	13	.
